# About 17,000 (4.4%) of roughly 390,000 compounds were called active. Inconclusive results (about 8%) are left out. Calls follow the shape of the dose curve; as a rule, active = well fitted inhibition curve with a large enough effect; inconclusive = small, poorly fitted or top-dose-only effect; inactive = no such curve, though single readings can be large or run the other way. The list comes from a sample in which actives are over-represented; it also holds similar structures and randomly drawn compounds.
# Biological target: Lysine-specific demethylase 4A (Homo sapiens) (UniProt O75164)
# Sequence (O75164 whole entry, looked up, the tested form may be a part): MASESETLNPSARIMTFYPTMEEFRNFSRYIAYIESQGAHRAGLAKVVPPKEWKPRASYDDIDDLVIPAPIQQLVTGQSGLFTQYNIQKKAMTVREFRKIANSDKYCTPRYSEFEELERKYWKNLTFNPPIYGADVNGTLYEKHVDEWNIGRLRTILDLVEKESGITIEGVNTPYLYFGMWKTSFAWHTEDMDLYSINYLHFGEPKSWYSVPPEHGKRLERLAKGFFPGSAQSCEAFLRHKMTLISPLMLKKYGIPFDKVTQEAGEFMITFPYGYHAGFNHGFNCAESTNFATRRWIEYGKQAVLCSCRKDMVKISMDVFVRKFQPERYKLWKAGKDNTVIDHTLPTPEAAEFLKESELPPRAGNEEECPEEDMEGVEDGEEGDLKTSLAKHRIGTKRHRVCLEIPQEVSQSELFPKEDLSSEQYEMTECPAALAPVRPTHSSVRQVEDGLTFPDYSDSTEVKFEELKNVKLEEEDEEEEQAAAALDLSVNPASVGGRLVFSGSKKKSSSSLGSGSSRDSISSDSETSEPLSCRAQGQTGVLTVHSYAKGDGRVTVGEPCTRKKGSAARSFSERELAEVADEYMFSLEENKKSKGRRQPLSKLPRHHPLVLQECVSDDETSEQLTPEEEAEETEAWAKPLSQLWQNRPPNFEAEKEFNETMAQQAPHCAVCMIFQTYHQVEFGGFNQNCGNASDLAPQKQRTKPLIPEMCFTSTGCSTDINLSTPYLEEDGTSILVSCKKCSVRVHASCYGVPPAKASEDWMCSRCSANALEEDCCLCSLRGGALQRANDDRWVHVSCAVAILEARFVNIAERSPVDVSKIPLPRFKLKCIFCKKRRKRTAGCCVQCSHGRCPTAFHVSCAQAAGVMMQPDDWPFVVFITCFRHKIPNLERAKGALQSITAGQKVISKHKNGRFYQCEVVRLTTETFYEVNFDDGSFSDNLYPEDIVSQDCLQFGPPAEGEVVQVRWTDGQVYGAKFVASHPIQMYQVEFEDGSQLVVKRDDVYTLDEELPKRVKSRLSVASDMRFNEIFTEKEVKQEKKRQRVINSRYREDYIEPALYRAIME
# Test: qHTS Assay for Inhibitors of JMJD2A-Tudor Domain; also: nearly all actives have a fitted effect of over 50% in size
# Details: AlphaScreen JMJD2A-Tudor / H3K4me3 peptide binding; series mostly up to 114 µM; activity change, negative = inhibition: at the top concentration
# % is scaled to controls: 0 for no effect and ±100 for the full control effect; potency is read from the fitted curve at half-maximal effect.
SMILES,"activity change, negative = inhibition",Potency
CN(C)CCCn1c(-c2ccc(Cl)cc2)csc1=Nc1ccccc1,,39.8 µM (active)
COc1cccc(CNC(=O)Cn2c(=O)c3cccn3c3ccc(F)cc32)c1OC,-5.59% (inactive),
C=CCc1ccc(OCC(O)CN2CCN(Cc3ccccc3)CC2)c(OC)c1 (stereo unspecified),-8.7% (inactive),
Oc1c(CN2CCN(c3ccc(F)cc3)CC2)cc(Cl)c2cccnc12,,25.1 µM (active)
O=C1/C(=C/c2ccc(F)cc2)SC(=S)N1NS(=O)(=O)c1ccccc1,-31.5% (inactive),
COc1ccc(-c2cn3c(n2)sc2cc(C(=O)Nc4ccccc4F)ccc23)cc1,-9.21% (inactive),
COc1ccc(-c2noc(CSc3nc(C)cc(=O)[nH]3)n2)cc1OC,-10.4% (inactive),
Cc1ccc(-c2cn3cc(C)ccc3n2)cc1,1.5% (inactive),
Cc1ccc(CCNC(=O)c2ccc3c(c2)N(Cc2cc(C)ccc2C)C(=O)c2ccccc2S3=O)cc1 (stereo unspecified),-18.9% (inactive),
C[C@@H]1O[C@@H](OC[C@H]2O[C@@H](Oc3c(-c4ccc(O)cc4)oc4cc(O)cc(O)c4c3=O)[C@H](O)[C@@H](O)[C@@H]2O)[C@H](O)[C@H](O)[C@H]1O,-18.4% (inactive),
O=c1[nH]c2ccccc2s1,-15% (inactive),
O=S(=O)(NCCc1ccccc1)c1ccccc1,-11.6% (inactive),
COc1ccc(NC(=O)CN(C)C(=O)c2n[nH]c3ccccc23)cc1,-9.29% (inactive),
COc1ccc(CN2CCCC(N3CCc4ccccc4C3)C2)c(O)c1 (stereo unspecified),-25.6% (inactive),
Cc1c(Cl)cccc1NC(=O)CCS(=O)(=O)c1ccc2c(c1)oc(=O)n2C,-10.4% (inactive),
Cc1ccc(Cl)cc1N(C)C(=O)Cn1nc(Cc2cccnc2)c2ccccc2c1=O,-28.5% (inactive),
COc1ccc(-c2nc3ccccc3o2)cc1NC(=O)c1cc([N+](=O)[O-])ccc1N1CCOCC1,-3.73% (inactive),
CCOC(=O)c1c(C)[nH]c(CCC(=O)Nc2ccc(OC)c(OC)c2)c1C,-27.9% (inactive),
Cc1cc(C)c2oc(-c3cccc(NC(=O)c4cccc(F)c4)c3C)nc2c1,-10.8% (inactive),
c1ccc2cc(OCCN3CCCC3)ccc2c1,,7.94 µM (active)
O=C(CN1C(=O)COc2ccccc21)Nc1ccc(F)cc1,,50.1 µM (active)
CCCS(=O)(=O)Nc1cccc(-c2cn3ccsc3n2)c1,-14.9% (inactive),

SMILES,"activity change, negative = inhibition",Potency
O=C(Nc1cccc(-c2nnc(-c3ccccc3)o2)c1)C1CCCO1 (stereo unspecified),-10.7% (inactive),
CCn1cc(C(=O)N2CCN(c3cc(C)ccc3C)CC2)c(=O)c2cc(S(=O)(=O)N(C)C3CCCCC3)ccc21,-23% (inactive),
Cc1cc(/C=N/NC(N)=O)c(C)n1C1CCCCC1,-26.2% (inactive),
COc1cc(/C=C2\C(=N)N3N=C(CC(=O)N4CCOCC4)SC3=NC2=O)cc(OC)c1OC,-13% (inactive),
Oc1ccc(N=Nc2nccs2)c(O)c1,,35.5 µM (active)
CCn1c(-c2ccncc2)n[nH]c1=S,,10 µM (active)
C/C=C/c1ccc(OCC(=O)NNC(=O)CN(C)S(=O)(=O)c2ccc(C)cc2)c(OC)c1,-24.8% (inactive),
CC(=O)c1ccc(NS(=O)(=O)c2ccc(-c3cc(C)no3)s2)cc1,-20.1% (inactive),
Cc1ccc2cccc(NC(=O)C(C)Oc3ccc(C)c(C)c3)c2n1 (stereo unspecified),-12.9% (inactive),
CN(CC#CCC(c1ccccc1)c1ccccc1)C(C)(C)C,-24.1% (inactive),
Cc1cccc(N2CCN(C(=O)c3cnc(N4CCCC4)nc3C)CC2)c1C,-5.3% (inactive),
CCCNC(=O)C1CCC(Cn2c(=O)c3sccc3n(Cc3ccccc3F)c2=O)CC1 (stereo unspecified),-1.33% (inactive),
CCOC(=O)c1c(NC(=O)CSc2cn(CCNC(=O)c3cccc(C(F)(F)F)c3)c3ccccc23)sc2c1CCC2,-19.4% (inactive),
COc1ccc(Cl)cc1NC(=O)CSc1nc(=O)[nH]c2c1CCCC2,-2.27% (inactive),
Cc1ccccc1CNC(=O)CCc1cn(Cc2ccccc2C)c2ccccc12,-8.42% (inactive),
COc1ccc(-c2cc(C(=O)N3CCN(c4ccc(F)cc4)CC3)no2)cc1,-20.4% (inactive),
CCOC(=O)c1cc2c(=O)n3ccccc3nc2n(CC2CCCO2)c1=NC(=O)c1ccccc1F (stereo unspecified),3.41% (inactive),
COc1cc(Cl)c(NC(=O)C(NS(=O)(=O)c2cccs2)C(C)C)c(OC)c1 (stereo unspecified),-6.62% (inactive),
CCOc1cccc2cc(-c3cn4c(n3)sc3cc(C)ccc34)c(=O)oc12,-17.3% (inactive),
CC(CNC(=O)Cn1cnc2c(OCc3ccccc3)ncnc21)c1ccccc1 (stereo unspecified),-17.3% (inactive),
CCc1ccc(CNC(=O)C2CCN(c3nn4cc(-c5ccc(F)cc5)nc4s3)CC2)cc1,1.65% (inactive),
COc1ccc(C(=O)c2oc3ccccc3c2NC(=O)COc2cccc(C)c2)cc1,-1.6% (inactive),

SMILES,"activity change, negative = inhibition",Potency
CCOc1ccc(-n2c(SCC(N)=O)nnc2-c2ccco2)cc1,,20 µM (active)
O=C(NC1CC(=O)N(c2ccc(Cl)cc2)C1)C1CCCC1 (stereo unspecified),-2.92% (inactive),
O=C(CCc1nc(CN2CCN(S(=O)(=O)c3ccc(Cl)cc3)CC2)no1)N1CCCCC1,-17.9% (inactive),
COc1ccc(NCCc2ccccn2)cc1,,79.4 µM (active)
COc1cccc(N2CCN(c3ccc4nnc(CCC(=O)N5CCN(C)CC5)n4n3)CC2)c1,-5.26% (inactive),
COc1cc(NC(=O)Cn2nc(-c3ccc(C)c(C)c3)ccc2=O)cc(OC)c1,-12.3% (inactive),
COc1ccc(-c2nc(=N)sn2-c2ccccc2)cc1,,5.62 µM (active)
CC(C)NC(=O)c1nn(-c2ccccc2F)nc1CO,-10.1% (inactive),
COc1cc(/C=C/C(=O)OCC(=O)NC(=O)NCc2ccccc2)ccc1OCC#N,-14.3% (inactive),
Cc1nn2c(=O)cc(COC(=O)CNC(=O)c3ccc(F)cc3)nc2s1,-14.3% (inactive),
CCCNc1ncnc2c1c(-c1ccccc1)cn2-c1ccc(OCC)cc1,-30% (inactive),
Cc1ccccc1N/N=C/c1ccc(N2CCOCC2)cc1,,50.1 µM (active)
Cc1ccccc1CNC(=O)Cn1c(C)c2cnn(-c3ccccc3)c(=O)c2c1C,-6.71% (inactive),
COc1ccc(NC(=O)NCc2ccc3c(c2)OCO3)c(OC)c1,-0.641% (inactive),
COc1ccc(-c2ccc(CNCCCN3CCOCC3)o2)cc1Cl,-20% (inactive),
CCOC(=O)c1ccc(NC(=S)N2CCCC2)cc1,-7.88% (inactive),
Cc1c(NC(=O)CCCOc2ccccc2)cccc1[N+](=O)[O-],-23.9% (inactive),
O=C(NC1=CC(=O)c2ccccc2C1=O)c1ccccc1,,20 µM (active)
Cc1cc2c(cc1C)N(C(=O)CN1C(=O)c3ccccc3C1=O)C(C)(C)c1ssc(=S)c1-2,,39.8 µM (active)
Nc1ccc(N=Nc2ccccc2Cl)c(N)n1,,25.1 µM (active)
CN1CCN(CC(O)COCc2ccc3c(c2)OCO3)CC1 (stereo unspecified),-34.4% (inactive),
O=C(O)c1cccc(N=NN2CCCCCC2)c1,-9.09% (inactive),

# Source: PubChem BioAssay AID504339 (National Center for Advancing Translational Sciences (NCATS), 2011)
